Experimental data published in PubChem BioAssay AID2284172 (EPA ToxCast).
The source made the active and inactive calls. The calls were made as follows: active = hit-call score of the fitted dose curve at least 0.9, where 1 is the maximum; inactive = score below 0.9.

Target: rat Cav1.2 (L-type), conducted at France lab site, Cacna1a (gene 25398) (UniProt P54282)
Assay: ERF_FR_IC_rCACNA1C_Dihydropyridine: Eurofins (ERF) Calcium Ion Channel Binding (Dihydropyridine Site) LeadHunter Assay for rat Cav1.2 (L-type), conducted at France lab site
Description: ERF_FR_IC_rCACNA1C_Dihydropyridine is a biochemical, single-readout assay that uses extracted gene-proteins in a cell-free assay. Measurements were taken 1.5 hour after chemical dosing in a 96-well plate. See Cav1.2 (L-type) Rat Calcium Ion Channel Binding (Dihydropyridine Site) Assay, Cerep.ERF_FR_IC_rCACNA1C_Dihydropyridine is an assay component calculated from the ERF_FR_IC_rCACNA1C_Dihydropyridine assay. It is designed to measure radioligand binding using a type of binding reporter as detected by scintillation counting with radiometry technology.Data from the assay component ERF_FR_IC_rCACNA1C_Dihydropyridine was analyzed at the assay endpoint, ERF_FR_IC_rCACNA1C_Dihydropyridine, in the positive analysis fitting direction relative to DMSO as the negative control and baseline of activity. Using a type of binding reporter, loss-of-signal activity can be used to understand changes in binding as they relate to gene CACNA1C. To generalize the intended target to other relatable targets, this assay endpoint is annotated to the ion channel intended target family, where the subfamily is voltage gated (Calcium).
Rat brain cells are incubated for 90 minutes at room temprature with [3H]nitrendipine (0.25 nM) ligand and Nitrendipine as control inhibitor. Test Sample Requirements: Minimum for 1) Screen: 60 ul of 10 mM stock -OR- 1 mg (pre-weighed) for 10 uM final testing. […]

Sequence of rat Cav1.2 (L-type), conducted at France lab site, Cacna1a (gene 25398) (P54282 whole entry, looked up): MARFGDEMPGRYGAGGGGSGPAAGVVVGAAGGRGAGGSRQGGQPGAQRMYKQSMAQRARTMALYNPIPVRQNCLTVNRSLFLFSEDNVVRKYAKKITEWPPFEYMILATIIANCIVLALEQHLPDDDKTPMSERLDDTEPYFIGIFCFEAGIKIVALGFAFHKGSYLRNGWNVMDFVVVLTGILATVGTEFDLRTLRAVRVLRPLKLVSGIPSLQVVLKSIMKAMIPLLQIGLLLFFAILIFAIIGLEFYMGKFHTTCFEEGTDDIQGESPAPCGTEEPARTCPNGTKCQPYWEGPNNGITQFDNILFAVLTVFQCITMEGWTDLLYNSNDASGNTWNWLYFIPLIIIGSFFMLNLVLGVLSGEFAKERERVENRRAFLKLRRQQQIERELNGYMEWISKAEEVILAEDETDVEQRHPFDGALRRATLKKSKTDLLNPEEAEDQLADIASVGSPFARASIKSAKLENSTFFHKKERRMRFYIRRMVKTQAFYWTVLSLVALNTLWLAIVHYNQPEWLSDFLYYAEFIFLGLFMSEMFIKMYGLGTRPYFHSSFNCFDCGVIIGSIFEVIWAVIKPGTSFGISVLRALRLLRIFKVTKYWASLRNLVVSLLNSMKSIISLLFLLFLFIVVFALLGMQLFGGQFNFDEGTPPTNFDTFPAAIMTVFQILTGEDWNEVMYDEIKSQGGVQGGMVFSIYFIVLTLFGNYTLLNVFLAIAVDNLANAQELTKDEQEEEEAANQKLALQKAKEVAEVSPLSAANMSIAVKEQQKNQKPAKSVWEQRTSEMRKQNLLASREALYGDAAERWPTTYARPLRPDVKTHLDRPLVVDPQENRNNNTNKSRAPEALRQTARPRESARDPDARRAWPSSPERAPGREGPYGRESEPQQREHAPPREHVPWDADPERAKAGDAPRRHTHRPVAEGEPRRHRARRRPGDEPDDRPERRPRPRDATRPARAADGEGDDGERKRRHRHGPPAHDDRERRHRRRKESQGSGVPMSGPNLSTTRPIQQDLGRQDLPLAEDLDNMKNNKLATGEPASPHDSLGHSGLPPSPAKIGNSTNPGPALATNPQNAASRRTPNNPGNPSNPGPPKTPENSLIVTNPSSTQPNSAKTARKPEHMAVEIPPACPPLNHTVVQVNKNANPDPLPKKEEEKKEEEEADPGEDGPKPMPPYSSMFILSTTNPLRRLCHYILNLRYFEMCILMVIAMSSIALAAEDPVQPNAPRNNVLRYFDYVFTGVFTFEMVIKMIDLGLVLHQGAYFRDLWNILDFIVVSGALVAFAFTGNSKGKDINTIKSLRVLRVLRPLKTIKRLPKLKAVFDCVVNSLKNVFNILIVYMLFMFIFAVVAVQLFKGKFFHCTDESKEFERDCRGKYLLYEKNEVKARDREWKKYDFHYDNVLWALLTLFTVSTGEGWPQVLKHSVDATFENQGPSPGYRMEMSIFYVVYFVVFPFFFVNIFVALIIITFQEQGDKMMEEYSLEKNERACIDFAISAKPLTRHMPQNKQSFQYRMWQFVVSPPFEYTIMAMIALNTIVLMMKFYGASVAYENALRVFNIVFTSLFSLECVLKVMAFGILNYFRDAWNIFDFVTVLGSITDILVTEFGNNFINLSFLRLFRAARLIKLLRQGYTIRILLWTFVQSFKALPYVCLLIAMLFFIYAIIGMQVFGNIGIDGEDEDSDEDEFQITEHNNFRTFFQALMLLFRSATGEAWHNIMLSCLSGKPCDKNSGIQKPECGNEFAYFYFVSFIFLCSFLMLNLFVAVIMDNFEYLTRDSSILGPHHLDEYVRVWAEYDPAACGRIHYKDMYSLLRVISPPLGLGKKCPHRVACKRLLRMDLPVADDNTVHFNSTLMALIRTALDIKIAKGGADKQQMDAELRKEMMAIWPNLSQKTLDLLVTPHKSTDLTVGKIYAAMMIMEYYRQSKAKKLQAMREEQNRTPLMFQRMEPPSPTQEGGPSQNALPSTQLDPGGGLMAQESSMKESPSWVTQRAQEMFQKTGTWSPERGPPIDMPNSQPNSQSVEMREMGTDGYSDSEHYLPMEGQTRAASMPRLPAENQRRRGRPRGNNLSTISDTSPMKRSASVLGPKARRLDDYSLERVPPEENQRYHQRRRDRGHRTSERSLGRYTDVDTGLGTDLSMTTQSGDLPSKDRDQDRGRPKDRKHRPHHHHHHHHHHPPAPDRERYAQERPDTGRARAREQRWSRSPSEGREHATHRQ

CCCCC[C@H](O)CC(=O)CCc1ccc(O)c(OC)c1 was tested, and the outcome was “inactive”.
